In PubChem BioAssay (NCI) one finds growth data, which are given here for 38 compounds.

This is part of a sample that, as a whole, favours compounds with a hit. Of some 83,000 tested, about 20% had one in any assay.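 Values shown are percent growth following 48 h exposure of cells in 96-well plates to a single concentration of compound; below 10 was considered active.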 The source made the active and inactive calls.

The subject of this test is UO-31 renal. The experiment in a line: NCI-60 one-dose screen, 48 h (100 = growth as untreated, 0 = no growth, -100 = all killed). To be noted: 10 µM unless noted.
For `CCNC(=O)CCCCC(=O)c1c(C)[nH]c(/C=C2\N=C(c3ccc[nH]3)C=C2OC)c1C`, the growth is -100% (active).

For the compound `CC(=O)OCC1OC(OCC2OC(OC(C)=O)C(OC(C)=O)C(OC(C)=O)C2OC(C)=O)C(OC(C)=O)C(OC(C)=O)C1OC(C)=O` (stereo not drawn), the growth is 95.4% (inactive). With `Clc1ccc([I+]c2ccc(Cl)cc2Cl)c(Cl)c1` the figure was -50.8% (active).

For the compound `CCC(=O)Oc1cc(/C=C/C(=O)O[C@H]2C[C@H]3CN4CCc5c([nH]c6cc(OC)ccc56)[C@@H]4C[C@@H]3[C@@H](C(=O)OC)[C@@H]2OC)ccc1OC`, the growth was 40.9% (inactive). With `COC1=CC(c2ccc[nH]2)=N/C1=C\c1[nH]c(C)c(C(=O)CCCCC(=O)NCc2ccccc2)c1C` the figure was 13.9% (inactive); with `COc1ccc(-c2nnc(COc3ccc(NS(=O)(=O)c4ccc(OC)cc4)cc3F)o2)cc1`, 51.1% (inactive). With `CN1CCN(c2ccc3cc(-c4nc5ccccc5[nH]4)c(=O)oc3c2)CC1` the figure was 65.5% (inactive); with `CCC1=C[C@@H]2CN(C1)Cc1c([nH]c3ccccc13)[C@@](C(=O)OC)(c1cc3c(cc1OC)N(C=O)[C@H]1[C@@](O)(C(=O)OC)[C@H](OC(C)=O)[C@]4(CC)[C@@H]5C[C@@H]5CN5CC[C@]31[C@@H]54)C2`, 28.7% (inactive). Then `O=S(=O)(c1ccccc1)n1ccc(-c2ccc3c(c2)CCO3)n1`, with 51% (inactive); and `COC1=CC(c2ccc[nH]2)=N/C1=C\c1[nH]c(C)c(CCCn2cc(CCCCCCCCC[C@@H]3Cc4cc(O)ccc4C4CC[C@]5(C)[C@@H](O)CC[C@H]5C43)nn2)c1C` (stereo partly drawn), with 49.8% (inactive); and `CCn1cc(C(=O)O)c(=O)c2cc(F)c(N3CCN(S(=O)(=O)c4ccc(OC)c(OC)c4)CC3)cc21`, with 62.1% (inactive). As to `COc1cc2nc(SCc3cc(OC)c(OC)c(OC)c3)n(Cc3ccccc3)c(=O)c2cc1OC`, the growth is 34.7% (inactive). For the compound `O=[N+]([O-])c1cc(S(=O)(=O)OCC2CO2)ccc1Cl` (stereo not drawn), the growth is 89.7% (inactive). Then `Nc1c(C(=O)Nc2ccccc2)sc2nc3c(cc12)CCC3`, with 80.9% (inactive); and `COc1ccc([N+](=O)[O-])c(/C=C/C(=O)c2ccccn2)c1`, with 73.3% (inactive); and `CC(C(=O)n1cc(-c2ccccc2)c(-c2ccccc2)c1)c1ccccc1` (stereo not drawn), with 88.6% (inactive). With `CCNCc1ccncc1` the figure was 89.8% (inactive); with `NCCSC(c1ccccc1)(c1ccccc1)c1ccccc1`, 42.7% (inactive); with `O=C(O)c1ccc(-n2c(=O)c3ccccc3c3ccccc3c2=O)cc1`, 74.8% (inactive).

In the case of `COc1cc(/C=C2\C=C(c3ccc(F)cc3)N(Cc3ccccc3)C2=O)cc(OC)c1OC`, the growth is 45.9% (inactive). Then `COc1ccc(/C=C2\C(=O)N(C(=O)c3csc(NC(C)=O)n3)N=C2C)cc1`, with 81.9% (inactive).

As to `COc1cccc(NC(=O)Cn2cc3c(=O)oc4ccccc4c3n2)c1`, the growth was 88.5% (inactive). With `CNC(C)=O` the figure was 93.3% (inactive); with `C=C1C(=O)O[C@H]2[C@H](O)[C@@H](C)CCC/C(C)=C/CC[C@@]3(C)O[C@@H]3C[C@@H]12`, 77.4% (inactive); with `CC(=O)Nc1ccc(S(=O)(=O)NC(CCC(=O)Nc2ccc(Cl)cc2)C(=O)O)cc1` (stereo not drawn), 62.1% (inactive).

As for `Cn1c(C(N)=O)cc2c1-c1nc(NC3CCCCC3)ncc1CCC2`, the growth is 67.2% (inactive).

As to `Cc1nc2sccn2c1-c1csc(Nc2ccccc2Cl)n1`, the growth was 42.4% (inactive). With `Cc1ccc(Cn2c(-c3cccs3)nc3ccccc32)cc1` the figure was 59.5% (inactive); with `COC1=CC(c2ccc[nH]2)=N/C1=C\c1[nH]c(C)c(C(=O)CCCCC(=O)Nc2ccccc2)c1C`, 49.9% (inactive).

In the case of `COc1ccc(-c2cn[nH]c2-c2cc(OC)c3c(c2)OCCO3)cc1`, the growth was 50.4% (inactive). With `COc1ccc(/C=C/c2nc(N3CCOCC3)c3cc(F)c(F)cc3n2)cc1OC` the figure was 20.1% (inactive); with `O=c1oc2cc(OS(=O)(=O)c3ccc(F)cc3)ccc2c2c1CCCCC2`, 50.2% (inactive). With `CCn1cc(C(=O)O)c(=O)c2cc(F)c(N3CCN(S(=O)(=O)c4ccc(Cl)cc4Cl)CC3)cc21` the figure was -13.4% (active). Then `O=C(CN1CCN(c2cc3c(cc2F)c(=O)c(C(=O)O)cn3C2CC2)CC1)Nc1ccc(C(=O)/C=C/c2ccccc2)cc1`, with 45% (inactive); and `O=C(CC(O)c1ccncc1)c1ccccc1` (stereo not drawn), with 49.7% (inactive). With `CCn1cc(C(=O)O)c(=O)c2cc(F)c(N3CCN(S(=O)(=O)c4cccc5ccccc45)CC3)cc21`, the growth is -19.7% (active). With `CCN(CC)CCCC(C)N=c1cc(Nc2cc(=NC(C)CCCN(CC)CC)c3cc(OC)ccc3o2)oc2ccc(OC)cc12` (stereo not drawn) the figure was -88.8% (active); with `NC(=S)NN=C1CCCCC1`, 79.8% (inactive).
